Out of some 310,000 compounds screened, about 1,200 (0.39%) were called active. How the calls were made is not given here. Only a sample is shown. Potency and affinity values are given separately.
Biological target: Large T antigen (Simian virus 40) (UniProt P03070)
Assay: SV40 large T antigen inhibitors, biochemical (AID 1903)
Conditions: SV40 large T antigen ATPase/helicase inhibition assay; at 20 µM; stronger effect = higher value

Sequence of Large T antigen (Simian virus 40) (P03070 whole entry, looked up): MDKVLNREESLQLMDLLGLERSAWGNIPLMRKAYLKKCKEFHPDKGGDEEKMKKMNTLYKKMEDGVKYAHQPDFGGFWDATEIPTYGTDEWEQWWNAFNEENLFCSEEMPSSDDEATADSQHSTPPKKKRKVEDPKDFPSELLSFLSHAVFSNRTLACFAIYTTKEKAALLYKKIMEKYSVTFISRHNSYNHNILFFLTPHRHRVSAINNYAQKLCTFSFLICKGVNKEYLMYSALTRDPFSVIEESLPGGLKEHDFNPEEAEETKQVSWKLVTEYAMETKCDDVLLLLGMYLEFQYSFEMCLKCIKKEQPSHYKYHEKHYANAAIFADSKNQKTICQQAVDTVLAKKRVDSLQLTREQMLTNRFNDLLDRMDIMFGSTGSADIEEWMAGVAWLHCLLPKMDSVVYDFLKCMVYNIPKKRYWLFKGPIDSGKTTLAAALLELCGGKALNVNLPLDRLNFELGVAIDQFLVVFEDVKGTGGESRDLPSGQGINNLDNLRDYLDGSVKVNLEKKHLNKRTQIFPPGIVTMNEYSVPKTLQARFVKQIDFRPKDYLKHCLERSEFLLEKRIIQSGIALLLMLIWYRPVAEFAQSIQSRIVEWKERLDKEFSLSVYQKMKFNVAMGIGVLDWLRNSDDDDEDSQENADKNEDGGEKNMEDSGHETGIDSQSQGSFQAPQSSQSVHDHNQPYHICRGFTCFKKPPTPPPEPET

inhibition, inactive:
Cc1ccc2c(c1)N(C(=O)CCC(=O)N1CCCCC1)CCO2 9.22%, N#Cc1c(-c2ccccc2)cc(-c2ccccc2)[nH]c1=O -4.42%, COc1ccc(-c2cc(-c3ccco3)[nH]c(=O)c2C#N)cc1OC 33.5%, N#Cc1c(-c2cccc(Br)c2)cc(-c2ccco2)[nH]c1=O 4.79%, COc1ccc(-c2cc(-c3ccco3)[nH]c(=O)c2C#N)cc1 33.2%, O=C(NCCN1CCCCCC1)C1CCC(CNS(=O)(=O)c2cccc3cccnc23)CC1 (stereo unspecified) 10.5%, CCCN1CCN(CCCNC(=O)CCN2C(=O)COc3ccccc32)CC1 15.1%, COc1ccc(CCNC(=O)Cn2cnc3scc(-c4ccccc4)c3c2=O)cc1OC 5.46%, Cn1nc(C(=O)Nc2ccc(S(=O)(=O)N3CCCC3)cc2)ccc1=O 0.66%, Cc1ccc(C(=O)Nc2ccncc2)cc1[N+](=O)[O-] 13%, Nc1n[nH]c(N)c1N=Nc1ccc(F)cc1 13.8%, Cc1ccc(N=Nc2c(N)n[nH]c2N)cc1 25%, COc1cc2[nH]c3c(=O)n4c(nc3c2cc1OC)SCCC4 7.73%, Cc1cccc(NNC(=O)C2CCC2)c1 10.2%, N#Cc1c(NC(=O)/C=C/c2ccco2)sc2c1CCCC2 11.5%, N#Cc1c(NC(=O)c2ccco2)sc2c1CCC2 28.5%, O=C(CCc1nnc2ccc(NCc3ccco3)nn12)Nc1ccccc1F 14.6%, CCN(c1ccccc1)S(=O)(=O)c1cccc(C(=O)NCC(c2ccco2)N2CCCC2)c1 (stereo unspecified) 20.1%, CCN(CC)S(=O)(=O)c1ccc(NC2=NS(=O)(=O)c3ccccc32)cc1 5.33%, O=S1(=O)N=C(Nc2ccc(N3CCOCC3)cc2)c2ccccc21 7.37%, CN(C)CCOC(=O)C12CC3(C)CC(C)(CC(C)(C3)C1)C2 20.7%, COc1ccc(S(=O)(=O)/N=C2/NC(=O)/C(=C\c3cc(OC)c(OC)cc3[N+](=O)[O-])S2)cc1 31.5%, COc1cc(/C=C2\S/C(=N/S(=O)(=O)c3ccccc3)NC2=O)c([N+](=O)[O-])cc1OC 23%, Cc1ccnc(NC(c2ccccc2O)c2oc(CO)cc(=O)c2O)c1 (stereo unspecified) 13.4%, COc1cccc(CN2CCN(Cc3nc4c(s3)CCCC4)CC2CCO)c1 (stereo unspecified) 7.56%, N#Cc1ccc(Oc2ccc(S(=O)(=O)N3CCOCC3)cn2)cc1 8.88%
